# Shown are actives, neighbours in structure and some others; about 2.6% of the full set was active somewhere.
# p53ts 32C kill: qHTS Screen for Compounds that Selectively Target Cancer Cells with p53 Mutations: Cytotoxicity of p53ts Cells at the Permissive Temperature; H1299-p53A138V at 32C, ATP luminescence viability, 24 h; Potency, µM (series often up to 46.1 µM), inactives show at the top dose activity change, negative = cytotoxicity, actives largely listed as cytotoxic; 130,000 tested, 0.93% active; AID 924, 2007;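 also: 0% = DMSO and -100% = full killing by reference compound; nearly all actives have a fitted effect of over 55% in size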
#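 Cells: H1299 p53ts (A138V), 600/well, pre-incubated 16–30 h at 37C. Cpd up to 46 uM, 24 h, 32C. Readout: ATPlite luminescence, 20 min RT. Normalization: DMSO vs tamoxifen 100 uM. AC50 by Hill equation.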
# FLuc inh: qHTS Assay for Inhibitors of Firefly Luciferase | Luciferin 4-monooxygenase (Photinus pyralis), P08659 | purified firefly luciferase, luminescence, 8 min | Potency, µM (doses to about 57.1 µM), for inactives: at the highest dose activity change, negative = inhibition, usual class: inhibitors | 72,000 tested, 2.2% active | AID 411, 2009; also: nearly all actives have a fitted effect of over 40% in size
# Target sequence (P08659 whole entry, looked up): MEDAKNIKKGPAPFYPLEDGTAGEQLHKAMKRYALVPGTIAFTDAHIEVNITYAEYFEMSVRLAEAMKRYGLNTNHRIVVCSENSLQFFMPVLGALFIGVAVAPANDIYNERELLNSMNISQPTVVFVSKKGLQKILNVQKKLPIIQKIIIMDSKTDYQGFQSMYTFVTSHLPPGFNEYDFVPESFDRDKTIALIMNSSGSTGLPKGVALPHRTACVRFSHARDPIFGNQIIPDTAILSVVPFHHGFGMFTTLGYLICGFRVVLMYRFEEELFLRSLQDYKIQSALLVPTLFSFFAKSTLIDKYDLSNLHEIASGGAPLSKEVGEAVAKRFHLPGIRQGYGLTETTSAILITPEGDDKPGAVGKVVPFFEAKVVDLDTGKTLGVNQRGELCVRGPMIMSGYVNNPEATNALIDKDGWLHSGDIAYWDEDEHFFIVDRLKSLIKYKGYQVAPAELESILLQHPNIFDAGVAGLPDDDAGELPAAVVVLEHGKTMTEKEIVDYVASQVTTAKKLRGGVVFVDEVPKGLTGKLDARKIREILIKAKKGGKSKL
#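 Luminescence read-out after 8 min at room temperature; enzyme reaction used luciferin plus 10 uM ATP (linear range) in imidazole buffer pH 7.2 with KCl, MgCl2, Tween 20 and BSA. Each sample was run as a titration.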
# p53ts 39C tox: qHTS Screen for Compounds that Selectively Target Cancer Cells with p53 Mutations: Cytotoxicity of p53ts Cells at the Nonpermissive Temperature. AID 902, 2007. Potency, µM (highest dose often 46.1 µM), inactives show at the top dose activity change, negative = cell killing, usual class: cytotoxic. 130,000 tested, 1.5% active. H1299-p53A138V viability at 39C, ATP luminescence, 24 h; also: nearly all actives have a fitted effect of over 55% in size
# Active calls of the source: *; ? = inconclusive; / = no result given; ! = not active in a repeat; [ ] = another dose, or the depositor's remark. Calls follow the shape of the dose curve; as a rule, active = well fitted curve in the direction sought with a large enough effect; inconclusive = small, poorly fitted or top-dose-only effect, or another doubt; inactive = no such curve, though single readings can be large; an effect the other way counts as inactive or inconclusive. Unless noted, % is scaled to controls: 0 for no effect and ±100 for the full control effect; potency is read from the fitted curve at half-maximal effect.
SMILES,p53ts 32C kill,FLuc inh,p53ts 39C tox
Clc1ccc(-c2nc(-c3ccccn3)no2)cc1Cl,5.01µM*,3.16µM*,7.94µM*
CC1CCc2nc(NC(=O)c3ccco3)sc2C1 (centres undefined),2.51µM*,2µM*,2.51µM*
Cc1ccc(NC(=O)CN2C(=O)c3cccnc3Sc3ccccc32)cc1C,1.2%,/,?
Cc1cccc(CNC(=O)c2cccc(NC(=O)N3CCSc4ncccc43)c2)c1,-4.5%,/,-17.7%
O=C(NCc1cccnc1)c1c[nH]c2cc3c(cc2c1=O)OCCO3,?,12.6µM*,?
CCCCC(CC)CO (centres undefined),-4.1%[1.84 µM],/,0.1%
Cc1cc(C)c(NC(=O)Cn2c(=O)n(CC3CCCO3)c(=O)c3ccccc32)c(C)c1 (centres undefined),7.6%,/,10.8%
O=C(Nc1cc2c(cc1C(=O)c1ccccc1)OCCO2)c1ccc(Br)cc1,-5.7%,/,20µM*
COc1ccccc1C1c2c(-c3ccc(Cl)cc3)n[nH]c2C(=O)N1c1ccc(C)cc1 (centres undefined),27.3%,/,?
COc1ccccc1Nc1c2c(nc3ccc(NC(=O)/C=C/c4cccc(OC)c4OC)cc13)CCCC2,-5.7%,/,-25.2%
COc1ccc2nc(/N=C\N(C)C)sc2c1,?,?,-23.5%
C[C@@H](/C=C\c1cccc(Oc2ccc(F)cc2)c1)N(O)C(N)=O,31.6µM*,-1.7%,31.6µM*
CC(C)(C)N1C(=O)[C@@H]2[C@H]3C(=CC[C@H]2C1=O)C(=O)[C@H]1O[C@H]1[C@H]3O,16.9%[9.22 µM],-2.0%[11.4 µM],7.8%[9.22 µM]
CC(C)=CCC1=C(O)c2ccccc2C(=O)C1=O,-22.3%,/,?
COc1ccccc1CNC(=O)CCn1nc(C)c2c(C)n(-c3ccccc3)nc2c1=O,6.9%,/,2.6%
CC(NC(=O)CC1Nc2ccccc2NC1=O)c1ccccc1 (centres undefined),-4.7%,0.3%,-3.9%
Cc1ccccc1-c1ccc(C=Nc2c(C)n(C)n(-c3ccccc3)c2=O)o1,4.7%,15.8µM*,-15.2%
Cc1ccc2nc(N3CCN(C)CC3)c(C#N)cc2c1,-3.9%,-2.4%,-8.1%
NCCN1C(=O)c2ccccc2[C@@]1(O)c1ccc(Cl)cc1,/,5.0%[11.4 µM],/
COc1ccc(-c2nc3sc(CCNC(=O)C(=O)Nc4ccccc4C#N)c(C)n3n2)cc1,-4.9%,/,-8.7%
O=C1c2ccccc2NC(c2ccc3c(c2)OCO3)N1O (centres undefined),?,-8.6%,-27.5%
COc1ccc(NC(=O)C(=O)NCCc2csc3nc(-c4ccccc4F)nn23)cc1OC,2.9%,/,14.1%
Cn1c(/C(C#N)=C/c2ccccc2Br)nc2ccccc21,10µM*,/,?
Cc1ccc(Cl)cc1-n1ncc2c(N3CCN(Cc4ccccc4)CC3)ncnc21,15.8µM*,/,20µM*
Cc1ccc(C)c(NC(=O)c2nc(S(C)(=O)=O)ncc2N(Cc2ccc(C(C)(C)C)cc2)Cc2ccco2)c1,-1.4%,/,9.2%
SMILES,p53ts 32C kill,FLuc inh,p53ts 39C tox
CCOC(=O)c1ccc(NC(=O)N2CCN(c3ccccn3)CC2)cc1,1.4%,-1.9%,3.8%
COc1ccccc1CNC(=O)C(=O)NCC(c1cccs1)S(=O)(=O)c1ccc(F)cc1 (centres undefined),3.9%,/,-7.7%
COc1ccc(/C=C/C(=O)Nc2ccc3nc4c(c(Nc5ccccc5OC)c3c2)CCCC4)cc1,-8.2%,/,-7.1%
COc1cccc(/C=C/C(=O)Oc2ccc(C(=O)c3ccc(F)cc3)cc2)c1,/,/,17.1%
COc1cccc(CNC(=O)CSc2nnc(C)c3c(C)n(-c4ccccc4)nc23)c1OC,-6.4%,/,25.1µM*
COc1ccc(-c2ccc(CNc3ccc4[nH]c(=O)[nH]c4c3)o2)cc1Cl,?,/,-2.8%
COc1ccc(Br)cc1CNC(=O)CN1C(=O)c2cccnc2Oc2ccc(C)cc21,-2.4%,/,/
Cc1ccccc1CSc1nc2c([nH]c3ccccc32)c(=O)n1-c1ccccc1,6.2%,/,-3.4%
COC(=O)[C@H]1[C@@H]2C[C@H]3c4[nH]c5ccccc5c4CCN3C[C@@H]2CC[C@@H]1O,/,0.4%[11.4 µM],/
CCS(=O)(=O)c1oc(-c2ccc(F)cc2)nc1S(=O)(=O)c1ccc(Br)cc1,7.08µM*,/,1.58µM*
CCOCCCNc1ncnc2c1cnn2-c1ccc(C)c(C)c1,-6.4%,/,?
CCc1ccc(NC(=O)c2cc(CC(C)C)on2)cc1,-3.9%,-13.6%,-9.2%
Cc1ccc(CN2C(=O)c3ccccc3S(=O)(=O)c3ccc(C(=O)OCC4CCCO4)cc32)cc1 (centres undefined),10.7%,/,-6.7%
Cc1ccc(CN2CCN(CC(=O)NCc3ccccc3Cl)C2=O)cc1,15.2%,/,-6.6%
COc1ccc(-c2nc3ccccc3s2)cc1O,5.01µM*,1µM*,2.51µM*
CC(=O)Nc1ccc(NC(=O)C(NC(=O)C2CCC(C)CC2)C(C)C)cc1 (centres undefined),-3.1%,/,22.4%
Cc1nc(Nc2nc3ccccc3o2)nc2c1CCC2,12.6µM*,7.94µM*,15.8µM*
Cc1ccc(C(=O)Nc2ccc3c(c2)ncn3C)cc1,?,25.1µM*,?
O=C(C1CCC(C(=O)N2CCc3ccccc32)CC1)N1CCc2ccccc21 (centres undefined),1.9%,-1.6%,14.1%
O=C(O)[C@H]1O[C@H]1C(=O)O,1.3%[9.22 µM],3.1%[11.4 µM],-0.8%[9.22 µM]
CCOC(=O)c1cccc(NC(=O)c2cc3ccccn3n2)c1,10µM*,/,12.6µM*
COc1ccc(C)cc1Nc1c2c(nc3ccccc13)CCC2,-3.5%,/,?
O=C(Nc1ccc(C(=O)N2CCOCC2)cc1)c1cccs1,-11.0%,-2.1%,2.5%
CCc1ccc(NC(=O)c2cc(C(C)C)on2)cc1,-20.9%,12.6µM*,-28.9%
CC1(c2ccccc2)CC(C)(C)N(C(=O)c2cccc(Cl)c2)c2ccccc21 (centres undefined),5.4%,/,-29.3%
SMILES,p53ts 32C kill,FLuc inh,p53ts 39C tox
COc1ccc(CCNC(=O)CCCn2c(=O)c3ccccc3n(CC(=O)Nc3cc(Cl)ccc3C)c2=O)cc1OC,?,/,12.6µM*
CCOc1ccccc1NC(=O)CSc1nnc2[nH]c(=O)cc(-c3ccccc3)n12,3.6%,/,?
O=C(NCc1ccccn1)c1nn(-c2ccccc2Cl)nc1CO,6.7%,/,-22.1%
O=C(Nc1nnc(SCC(=O)N2CCCc3ccccc32)s1)c1ccccc1,/,/,8.91µM*
CN(CCc1ccc(Cl)c(Cl)c1)CCN1CCCCCC1,?,-0.5%,15.8µM*
CCC1=Nc2cc(C(=O)NC3CCC(C)CC3)ccc2Sc2ccc(C)cc21 (centres undefined),23.0%,/,-1.4%
Cc1ccc(N2CCN(C(=O)c3c(C)oc4nc(C)nc(N5CCCC5)c34)CC2)c(C)c1,-5.7%,/,6.8%
COc1ccc(OC(=O)c2ccncc2)cc1,13.5%,-4.1%,-3.6%
COc1ccc(-c2nc3ccccc3s2)cc1NC(=O)c1ccccc1OC,-14.6%,/,-8.2%
Cn1c(SCC(=O)c2ccc3c(c2)OCO3)nnc1-c1ccccn1,4.6%,1.2%,8.4%
CCOc1ccc(C(=O)NCC2CCCO2)cc1 (centres undefined),-8.9%,-7.1%,2.6%
Cc1ccc(C2=CC(c3ccccc3F)n3c(nc4ccccc43)N2)cc1C (centres undefined),?,/,12.6µM*
Cc1ccc(C(=O)N2CCC(C(N)=O)CC2)cc1NC(=O)c1nsc2ccccc12,9.7%,/,3.8%
